Compounds with a hit are over-represented: about 21% of the library has one in this group of screens.
IL1B secr inh: inhibitors of inflammasome signaling (IL-1 beta secretion); THP-1 LPS/ATP IL-1B secretion, AlphaLISA, 16 h; hits give low values; activity change, % at 57.5 µM; 4.7% of 360,000 active; AID 743279; in the data active = activity change below about -50%; inconclusive = mostly about -30% to -49%
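THP-1 cells pretreated 1 hr with compounds (up to 57.5 uM final), then stimulated with LPS (250 ng/mL final) plus ATP (1.25 mM final); secreted IL-1B measured by AlphaLISA after 16 hr, decreased signal indicating inhibition.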
DT40 TDP1 CPT: growth inhibition of DT40 Tdp1-/-;hTDP1 cells with camptothecin (screen for TDP1 inhibitors); chicken DT40 Tdp1-/-;hTDP1 cells + 20 nM CPT, ATP luminescence, 48 h; Potency, µM (top dose mostly 46.2 µM), usual class: inhibitors; 12% of 420,000 active; AID 686979; note: nearly all actives have a fitted effect of over 55% in size
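Chicken DT40 Tdp1-/- cells complemented with human TDP1, 400 cells/well, exposed to compounds plus 20 nM camptothecin for at least 48 h at 37 C; viability read as ATP content by CellTiter-Glo luminescence.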
D3 antag: antagonists of human D3 dopamine receptor; P35462; D3R cells, DiscoveRx beta-arrestin luminescence, antagonist mode; hits give low values; max response, negative = inhibition, %; 2.5% of 360,000 active; AID 652054; in the data active = max response below about -50%; inconclusive = no clear call, values can overlap the other calls
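Cells plated overnight at 1500 cells/well, then exposed to library compounds with dopamine controls for 90 minutes at 37 degrees C. DiscoveRx reagent added for 30–60 minutes at room temperature; luminescence read, quantitative HTS format.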
TDP1 cell noCPT: qHTS for Inhibitors of human tyrosyl-DNA phosphodiesterase 1 (TDP1): qHTS in cells in absence of CPT; Potency, µM (series often up to 46.2 µM), hits mostly inhibitors; DT40 Tdp1-/- hTDP1 cells, no CPT, ATP luminescence, 48 h; AID 686978, 2013; 15% of 420,000 active; note: nearly all actives have a fitted effect of over 55% in size
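Stably hTDP1-transfected Tdp1-null chicken DT40 cells were treated with library compounds minus camptothecin and grown for at least 48 hr at 37 °C, after which cellular ATP was quantified by luminescence.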
ClpP mod: qHTS Assay for Activators of ClpP | ATP-dependent Clp protease proteolytic subunit (Bacillus subtilis (strain 168)), P80244 | purified B. subtilis ClpP, FRET peptide cleavage, 20 min | Potency, µM (series often up to 57.5 µM) | 1.9% of 340,000 active; active = well fitted falling curve with a large enough effect; inconclusive = small, poorly fitted or top-dose-only effect; inactive = no such curve, though single readings can be large or run the other way; note: the source files actives as falling curves though it sought activators and does not explain the sign; nearly all actives have a fitted effect of over 65% in size
Target sequence (P80244 whole entry, looked up): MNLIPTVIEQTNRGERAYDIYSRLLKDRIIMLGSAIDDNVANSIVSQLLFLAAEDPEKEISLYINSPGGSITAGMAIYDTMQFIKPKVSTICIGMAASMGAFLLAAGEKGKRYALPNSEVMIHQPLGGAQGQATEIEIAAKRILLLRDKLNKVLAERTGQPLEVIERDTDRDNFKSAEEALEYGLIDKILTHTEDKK
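Buffer: 100 mM Tris/HCl pH8, 100 mM KCl, 0.05% low protease BSA, 2.5% glycerol, 0.01% Tween-20. ClpP 10 microg/mL final; 20 min RT; delta FRET normalized to ADEP and DMSO controls.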
DRD3 agonist: agonists of human D3 dopamine receptor; P35462; D3R DiscoveRx beta-arrestin cells, luminescence, 90 min; max activation, %; 0.58% of 410,000 active; AID 652048; in the data active = max activation above about 30%
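Cells at 1500/well, incubated overnight, then treated with pinned compounds (dopamine as control) for 90 min at 37 degrees C. DiscoveRx reagent added for 30 - 60 minutes at room temperature; luminescence read.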
Numbers stand for hits; – = inactive; ? = inconclusive; · = no result shown; [ ] = another dose, or the depositor's remark. Unless noted, calls come from the whole dose curve; as a rule, active = well fitted inhibition curve with a large enough effect; inconclusive = small, poorly fitted or top-dose-only effect; inactive = flat fitted curve, though single readings scatter.

SMILES	IL1B secr inh	DT40 TDP1 CPT	D3 antag	TDP1 cell noCPT	ClpP mod	DRD3 agonist
Cc1nonc1CN(C)C(=O)c1ccc(OC2CCN(C(=O)c3cccnc3)CC2)cc1	–	–	–	–	–	–
O=C(COc1cccc2ccccc12)Nc1ccc(Cl)cc1C(=O)O	–	?	–	?	–	–
COCCNC(=O)C1(C)Cc2c(-c3cccc(C(N)=O)c3)ccnc2O1 (configuration not stated)	–	?	–	–	–	–
CC(=O)c1cccc(NC(=O)Cn2ccn3nc(-c4ccccc4)cc3c2=O)c1	·	–	·	–	–	–
COc1cccc(OCc2ccc(Cn3nc(NC(=O)NCCc4ccc(OC)c(OC)c4)c4ccccc43)cc2)c1	–	–	-108	?	?	–
CCOC(=O)c1c(C)oc2nc(C)nc(NCCCN3CCN(c4cccc(C)c4)C(C)C3)c12 (configuration not stated)	·	?	·	?	–	–
O=C(/C=C\c1cccs1)c1c(O)ccc2ccc(=O)oc12	-83	?	–	?	–	–
COc1cccc(OCC(=O)Nc2ccncc2)c1	–	–	–	?	·	–
CCc1nc2ccc(C(=O)N3CCN(c4ccccc4)CC3)cn2c1N(C)CCCc1ccccc1	–	13µM	–	16µM	–	–
CC(C)N(C)C1=CC(=O)C(N(C)C(C)C)=CC1=O	–	23µM	–	?	?	–
CCN1CCN(C(=O)c2nn(-c3ccc(C)cc3)c(=O)c3c2c2ccccc2n3C)CC1	–	–	–	–	–	–
O=C(c1cn(-c2ccccc2)nc1-c1cccs1)N1CCN(c2ccccn2)CC1	–	?	–	21µM	–	–
CCOC(=O)Cn1nc(-c2ccc(Cl)cc2)ccc1=O	–	?	–	?	–	–
COc1ccc(C(=O)C2CCCN(Cc3cccn3-c3nccs3)C2)cc1OC (configuration not stated)	–	18µM	–	13µM	?	–
Cc1cccc(-n2c(C)nnc2SCC(=O)NC(C)c2ccco2)c1 (configuration not stated)	·	–	·	–	–	·
C=CCc1cc(Cl)ccc1OCCNCCCOC	?	?	-59	?	–	–
Cc1cc(C(=O)CSc2ncccn2)c(C)n1-c1cccc(F)c1	–	–	–	?	–	–
CC(Oc1ccccc1)C(=O)OCc1cc(=O)n2nc(C(C)C)sc2n1 (configuration not stated)	·	–	·	–	–	–
O=C(CSc1nnnn1-c1cccnc1)Nc1ccccc1F	–	–	–	–	28µM	–
CC(C)CN(C(=O)COC(=O)CCSc1ccc(Cl)cc1)c1c(N)n(Cc2ccccc2)c(=O)[nH]c1=O	–	?	–	18µM	–	–
COc1ccc(-c2cc(-c3ccccc3)no2)cc1	–	–	–	–	–	35
CCc1cc2c(=O)c(-c3ccc(F)cc3)c(C)oc2cc1OCC(=O)O	–	–	–	–	·	–
CC(C)[C@H]1CN=C2N(CCNC(=O)CCC3CCCCC3)[C@H](Cc3ccc(O)cc3)CN21	–	13µM	-83	8.2µM	–	–
CCCOc1ccccc1N/C(=N/c1nc(C)cc(C)n1)NC(=O)COc1ccc(OC)cc1	?	21µM	–	16µM	–	–
O=C1c2cc(F)ccc2OC2(CCNCC2)C12CC(c1ccccc1)=NO2 (configuration not stated)	-53	15µM	–	?	–	–
COc1ccc(C(=O)Nc2ccc(N3CCN(C(=O)C(C)C)CC3)cc2)cc1[N+](=O)[O-]	–	?	–	12µM	–	–
CC(=O)/C(CN1CCCCC1)=N\O	–	–	–	–	–	–
Cc1cc(C2(c3ccc(O)c(C)c3)C(=O)N(C)c3ccc(Br)cc32)ccc1O	–	–	–	–	–	–
Cc1cc(C)c(S(=O)(=O)c2ccccc2C(C)C)c(=O)[nH]1	–	–	–	–	–	–

Screening results from PubChem.
